Results: PubChem BioAssay AID720517 (National Center for Advancing Translational Sciences (NCATS), 2013)
Results filed as inconclusive are left out. The source made the active and inactive calls. Calls come from the whole dose curve; as a rule, active = well fitted activation curve with a large enough effect; inconclusive = small, poorly fitted or top-dose-only effect; inactive = flat fitted curve, though single readings scatter.

Experiment: qHTS for Inhibitors of Cell Surface uPA Generation: FP59 Counterscreen for Cherry-picked Compounds; note: 0% is about no effect
Conditions: FP59 anthrax toxin cytotoxicity counterscreen, cells; series mostly up to 115 µM; activity (protection from FP59): at the top concentration

SMILES | activity (protection from FP59)
COC(=O)[C@@]1(Cc2ccc(F)cc2)[C@H]2c3cc(C(=O)N(C)C)n(Cc4c(CO)[nH]cc(C)c4=O)c3C[C@H]2CN1C(=O)c1ccccc1 | -1.32% (inactive)
O=C(NCCc1ccccc1)C1CCC(=O)N(Cc2cccc(C(F)(F)F)c2)C1 (configuration not stated) | -1.38% (inactive)
CCN(C(=O)CSc1ncnc2sccc12)c1c(N)n(Cc2ccccc2)c(=O)[nH]c1=O | -1.34% (inactive)
COc1ccc(C(=O)NCCCN2CCOCC2)cc1 | -1.15% (inactive)
COc1ccc(CC(=O)NNS(=O)(=O)c2ccccc2[N+](=O)[O-])cc1OC | -1.49% (inactive)
O=C(Nc1ccc(Cl)cc1)Nc1nnc(-c2ccncc2)s1 | -1.66% (inactive)
COc1ccc(N2CC(C(=O)Nc3nnc(SCCC4OCCO4)s3)CC2=O)cc1 (configuration not stated) | -1.21% (inactive)
O=C1c2ccccc2[C@@H]2C[C@H](NC34CC5CC(CC(C5)C3)C4)[C@@H](O)CCN12 | -1.36% (inactive)
Cc1ccc(Nc2nc(Cl)c(C=O)s2)cc1 | -0.509% (inactive)
COc1ccc(C(=O)NCC(=O)N/N=C/c2c(C)[nH]c3ccccc23)cc1 | -1.27% (inactive)
COc1ccc2c(c1)c1nnc(SCC(=O)Nc3ccccc3F)nc1n2C | -0.912% (inactive)
O=C(O)CSc1nnc(COc2ccccc2)n1-c1ccccc1 | -1.31% (inactive)
CCCN1CCN(C2CCCCC2NS(=O)(=O)c2ccc(Cl)cc2)CC1 (configuration not stated) | -1.5% (inactive)
CCOc1ccccc1CN1CCCC(CNS(=O)(=O)c2ccc(OC)cc2)C1 (configuration not stated) | -0.81% (inactive)
CCc1ccc(NCc2nc(-c3ccccc3)no2)cc1 | 0.485% (inactive)
COC(=O)CNC(=O)COC(=O)/C=C/c1ccccc1[N+](=O)[O-] | -1.46% (inactive)
Nc1ccc(S(=O)(=O)c2ccccc2)nc1 | -1.36% (inactive)
